# The campaign covered roughly 220,000 compounds. About 8,200 (3.7%) were called active.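 The calls were made as follows: active = compounds that reduced the stress-induced luciferase reporter signal by more than about 70% of percent inhibition (limit read from the data); inactive = the rest.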 The list comes from a sample in which actives are over-represented; it also holds similar structures and randomly drawn compounds.
# Assay: inhibitors of CHOP promoter induction, primary screen, cell-based, unfolded protein response, luciferase reporter (AID 2732);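 also: 0% = tunicamycin plus vehicle and 100% = wells without tunicamycin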
# Conditions: CHO-K1 CHOP-promoter luciferase, tunicamycin-induced, 15-18 h; at 10 µM; active compounds read high
row,SMILES,inhibition
1,CCOC(=O)c1sc(=S)n(-c2cccc(OC)c2)c1N,7.44% (inactive)
2,N#Cc1ccc(Oc2ccc(C(F)(F)F)cc2NC(=O)c2ccc(F)cc2)cc1,6.42% (inactive)
3,CCc1ccccc1NC(=O)c1cccs1,39.1% (inactive)
4,CC(=O)NC(=S)Nc1ccc(NC(=S)NC(=O)c2ccc([N+](=O)[O-])cc2)cc1,-4.53% (inactive)
5,Cc1ccc(N=C2NC(=O)/C(=C/C=C/c3ccco3)S2)cc1C,84.4% (active)
6,CCOC(=O)CN(C(=O)COc1nc(C)cc(C)c1C#N)c1ccc(Cl)cc1,23.1% (inactive)
7,CCOC(=O)c1ccc(NC(=O)Cn2cnc3cc(C)c(C)cc32)cc1,55.6% (inactive)
8,COC(=O)CNS(=O)(=O)c1ccc(OC)cc1,3.65% (inactive)
9,COc1ccc(C(=O)C2CCCN(C(=O)c3cnsn3)C2)c(C)c1 (centres undefined),1.06% (inactive)
10,CCCCNC(=O)CCn1c(=O)c2ccccc2n(Cc2cc(C)ccc2C)c1=O,86.5% (active)
11,Cc1ccc(Cl)c(OCC(=O)NN2CCN(C)CC2)c1,5.66% (inactive)
12,CCOc1ccc2nc(Nc3nc4ccc(NC(C)=O)cc4s3)sc2c1,106% (active)
13,C=CC[n+]1c(-c2ccc(C)cc2)csc1NNC(=O)Nc1ccccc1,75.9% (active)
14,CCn1c(SCC(=O)Nc2ccccc2F)nc2c(c1=O)SC(C)C2 (centres undefined),-15.6% (inactive)
15,O=C(CCS(=O)(=O)c1ccccc1Cl)Nc1ccc(S(=O)(=O)Nc2ncccn2)cc1,3.66% (inactive)
16,O=C(c1cc(COc2c(F)cccc2F)on1)N1CCSCC1,-22.2% (inactive)
17,Oc1c(CN2CCN(c3ccc(F)cc3)CC2)cc(Cl)c2cccnc12,92% (active)
18,Cc1ccc(-n2c(SCC(=O)Nc3ccc4c(c3)OCO4)nnc2-c2ccccn2)cc1,23% (inactive)
19,O=C(Nc1ccccc1)O/N=C1/CCCc2occc21,-8.45% (inactive)
20,CCCCCCCCn1c2c(c(=N)c3c1CCC3)CCCC2,75.5% (active)
21,O=C(CC(O)(C(F)(F)F)C(F)(F)F)Nc1ccc(Cl)c(Cl)c1,86% (active)
22,CN=C1C=C/C(=N/N=c2\ccn(O)cc2C)C=C1C,-15.3% (inactive)
23,CCn1c(SCC(=O)N/N=C/c2ccccc2OCC(=O)O)nnc1-c1ccc(C(C)(C)C)cc1,4.75% (inactive)
24,CC(N=Cc1nc(-c2ccccc2)oc1O)c1ccccc1 (centres undefined),28.4% (inactive)

row,SMILES,inhibition
1,O=S(=O)([N-]c1nc2ccccc2nc1-[n+]1ccc(Cc2ccccc2)cc1)c1ccc(Br)s1,21.4% (inactive)
2,Cc1ccc(S(=O)(=O)NNC(=O)Nc2cccc3ccccc23)cc1,36.5% (inactive)
3,Cc1nn(-c2ncc(C(F)(F)F)cc2Cl)c(=O)n1-c1ccccc1,-12.9% (inactive)
4,COC(=O)CSc1ncnc2c1cnn2-c1ccc(C)cc1C,-4.08% (inactive)
5,Brc1ccc(-c2nn[nH]n2)cc1,6.83% (inactive)
6,C=CS(=O)c1sc(Cl)c(N2CCOCC2)c1[N+](=O)[O-] (centres undefined),106% (active)
7,O=C(c1[nH]ncc1-c1ccc(Cl)cc1)C1CO1 (centres undefined),-97.8% (inactive)
8,CS(=O)(=O)n1nc(-c2ccco2)nc1N,42.4% (inactive)
9,Cc1ccc(Nc2c3c(nc4ccccc24)CCC3)cc1,17.5% (inactive)
10,O=C(NCC(c1cccs1)N1CCOCC1)c1cc(-c2ccccn2)nc2ccccc12 (centres undefined),7.03% (inactive)
11,COc1cccc(OC)c1CN(C)C(=O)c1cnccc1C(F)(F)F,16.4% (inactive)
12,O=C(C(Cl)Cl)N1CCN(c2ccccn2)CC1,23.1% (inactive)
13,CCOC(=O)c1nnn2c1nc(N1CCN(c3ccccc3)CC1)c1ccccc12,4.43% (inactive)
14,COc1ccccc1P(=O)(c1ccccc1)c1ccccc1NC(C)=O (centres undefined),10.1% (inactive)
15,Cc1ccc(NC(=O)/C(=C/c2ccc([N+](=O)[O-])cc2)NC(=O)c2ccccc2)cc1,104% (active)
16,CC(C)n1c(CN2CCN(Cc3ccccc3)CC2)nc2ccccc21,-0.64% (inactive)
17,COC(=O)c1ccccc1N=Nc1c(C)[nH][nH]c1=O,14.2% (inactive)
18,NC(N)=N/N=C/c1ccc(Cl)c([N+](=O)[O-])c1,-23.8% (inactive)
19,COc1ccccc1Cn1c(CO)nc2ccccc21,6.99% (inactive)
20,Cc1cc(CO)nn1-c1ccc([N+](=O)[O-])cc1,7.27% (inactive)
21,Fc1ccccc1/C=N/n1c(-c2cccnc2)n[nH]c1=S,6.74% (inactive)
22,COc1ccc(/C=C2/S/C(=N/N=C3\CC4CCC3(C)C4(C)C)NC2=O)cc1 (centres undefined),88.5% (active)
23,O=C(NNS(=O)(=O)c1ccccc1)c1cnn(-c2ccc(Cl)cc2)c1C(F)(F)F,-3.7% (inactive)
24,Cc1ccc2[nH]c(=O)c(CC=C(Cl)Cl)c(C)c2c1,52.8% (inactive)

row,SMILES,inhibition
1,CN(C)S(=O)(=O)c1ccc(NC(=O)COC(=O)Cn2[nH]c(=O)c3ccccc3c2=O)cc1,0.58% (inactive)
2,CSc1nc(C)nc(C2CC2)c1C#N,15.9% (inactive)
3,FC(F)(F)c1ccc(-n2cn[nH]c2=S)cc1,9.71% (inactive)
4,O=C(O)Cc1csc(NC(=O)CSc2nnnn2-c2ccc(O)cc2)n1,-5.01% (inactive)
5,CCC/C(C)=N\Nc1nc2c(c(=O)n(C)c(=O)n2C)n1C,6.66% (inactive)
6,CCCSc1ncccc1C(=O)O,-2.65% (inactive)
7,O=C(Nc1nc2ccc(S(=O)(=O)N3CCCC3)cc2s1)C1CCCO1 (centres undefined),9.58% (inactive)
8,COc1ccc(Br)c2c1C(=O)CC2,10.2% (inactive)
9,CC(=O)c1ccc(NC(=O)C2CC(=O)Nc3nc4ccccc4n32)cc1 (centres undefined),-5.45% (inactive)
10,C[C@@H](NC(=O)OC(C)(C)C)c1nnc(S(=O)(=O)Cc2ccccc2)o1,86.2% (active)
11,Brc1ccc2ncnc(NCc3cccnc3)c2c1,50.9% (inactive)
12,O=C(NCc1csc(-c2cccs2)n1)C1CC1,21.8% (inactive)
13,CCOC(=O)N1CCN(C(=O)CSc2nc(C)nc3c2c(=O)n(C)c(=O)n3C)CC1,28.2% (inactive)
14,Cc1cccc(Cn2c(N3CCN(c4ccccc4)CC3)nc3c2c(=O)n(C)c(=O)n3C)c1,40.4% (inactive)
15,O=C(O)CSCC(=O)Nc1cccc(C(F)(F)F)c1,-3.97% (inactive)
16,Cc1c([N+](=O)[O-])c(N)nn1C,4.08% (inactive)
17,CCOc1ccc(/C=N/NC(=O)CSc2ccccn2)cc1O,3.02% (inactive)
18,Clc1ccc(C[n+]2cc(-c3ccc(Cl)cc3)n3c2CCC3)cc1,-2.43% (inactive)
19,Cc1ccc(/C=C/C(=O)O)cc1S(=O)(=O)N1CCC(Cc2ccccc2)CC1,-11.4% (inactive)
20,CCCCCCn1c(SCC(=O)c2ccccc2)nc2c1c(=O)[nH]c(=O)n2C,-4.27% (inactive)
21,CC(C)NC(=O)c1ccc(Cl)cc1Cl,12.1% (inactive)
22,CC1(C)C=C2[C@H]3CC[C@@H]4[C@@]5(C)CCC(=O)C(C)(C)[C@@H]5CC[C@@]4(C)[C@]3(C)CC[C@@]2(C(=O)O)CC1,95% (active)
23,CC(=O)NC(CC(=O)Nc1nccs1)c1ccccc1 (centres undefined),-2.49% (inactive)
24,Cc1cc(C)c2cc(CN(Cc3cccs3)Cc3nnnn3CC3CCCO3)c(=O)[nH]c2c1 (centres undefined),76% (active)

row,SMILES,inhibition
1,CCOC(=O)CN1CCC(c2ccccc2)CC1,8.89% (inactive)
2,CCOc1ccccc1C1C(C(=O)OC)=CN(C)C=C1C(=O)OC,2.4% (inactive)
3,CCOC(=O)c1cn[nH]c1NC(=S)Nc1ccccc1,-6.82% (inactive)
4,NC(=O)C1(N2CCCCC2)CCN(C(=O)c2ccc(C#Cc3ccccc3)o2)CC1,78.8% (active)
5,CSc1nc2ccc(S(=O)(=O)N3CCc4ccccc43)cc2s1,71% (active)
6,COCC(=O)Nc1nnc(COc2ccccc2)s1,-20.1% (inactive)
7,N=c1n(Cc2ccc(Cl)cc2)c2ccccc2n1CC(O)c1ccco1 (centres undefined),86.2% (active)
8,Cc1ccc(-n2ncc3c(N4CCN(c5ccc(F)cc5)CC4)ncnc32)c(C)c1,83.8% (active)
9,C=CCOc1ccc(/C=C2\SC(=S)N(CCC(=O)O)C2=O)cc1,88% (active)
10,CC(C)(C)N1CC(c2nc3ccccc3n2Cc2ccc(F)cc2)CC1=O (centres undefined),-17.7% (inactive)
11,COc1ccc(Cn2c(C)c(C)c(C#N)c2NC(=O)Nc2ccc(F)cc2)cc1,94.3% (active)
12,O=[N+]([O-])c1cc([N+](=O)[O-])c2cccnc2c1O,16.7% (inactive)
13,CCNC(=S)N1CCN(c2ncccn2)CC1,6.67% (inactive)
14,CCc1ccc(Nc2ncc3c(n2)CC(c2ccco2)CC3=O)cc1 (centres undefined),78.5% (active)
15,CCCCOC(=O)c1[nH]c(C)c(C(=O)OC)c1C,-2.34% (inactive)
16,O=C(Nc1ccc2c(c1)CCC2)c1cccc(S(=O)(=O)Nc2ccccc2Cl)c1,33.4% (inactive)
17,CCCOc1ccc(C(=O)NCCc2ccccc2)cc1,21.8% (inactive)
18,CCOC(=O)Cc1cc(=O)[nH]c(/N=C(\N)Nc2ccc(OC)cc2)n1,-6.01% (inactive)
19,O=C(CCn1nnc2ccccc2c1=O)N[C@@H](Cc1c[nH]c2ccccc12)C(=O)O,5.85% (inactive)
20,Cc1ccc(N2CCN(S(=O)(=O)c3ccc(F)cc3)CC2)c(C)c1,47.5% (inactive)
21,O=C(COC(=O)c1ccccn1)Nc1cccc2ccccc12,-19.7% (inactive)
22,O=C(NN1C(=O)C2CCCCC2C1=O)c1ccco1 (centres undefined),6.45% (inactive)
